In all, about 350,000 compounds went through this assay and about 7,000 (2%) were called active. The sample holds actives, similar compounds and a random draw of the others, so the mix is not that of the screen. Unmarked numbers belong to inactive results. Rule as the data show it: active = activation above about 40%; inconclusive = no clear call, values can overlap the other calls; inactive = below that.
assay: Bmi1 luciferase reporter increase in mESCs, primary screen, esBAF inhibitor project, mouse ES cells, Bmi1 luciferase knock-in, single point (AID 602393); conditions: 24 h, at 12.5 µM, stronger effect = higher value, 100% = twice the neutral-well signal;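 also: 0% = median of the plate's neutral control wells and 100% = double that signal; a rise in the Bmi1 reporter signal indicates esBAF inhibition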

| SMILES | reporter increase |
| --- | --- |
| COc1cccc(OC)c1C(=O)Nc1nnc(C(C)C)s1 | 4.44% |
| CCN1[C@@H]2Cn3c(ccc(C4=CCCCC4)c3=O)[C@H]1[C@@H](C(=O)N1CCCCC1)[C@@H]2CO | -1.1% |
| C[C@@H]1CN([C@@H](C)CO)C(=O)Cc2cc(NS(=O)(=O)c3cccs3)ccc2O[C@H]1CN(C)S(=O)(=O)c1ccc(F)cc1 | -3.47% |
| Fc1ccccc1COc1cccc2cccnc12 | 45.7% (active) |
| CCC(=O)N(C)C[C@H]1Oc2cc(C#CC3CC3)ccc2S(=O)(=O)N([C@@H](C)CO)C[C@@H]1C | -1.51% |
| CC(C)Sc1ncnc2c1cnn2-c1ccccc1 | 19% |
| COc1ccc(CN2C[C@@H](C)[C@H](OC)CN(C)C(=O)c3cc(NC(C)=O)ccc3OC[C@@H]2C)cc1 | 1.02% |
| CO[C@H]1CN(C)C(=O)c2cc(NC(=O)C3CC3)ccc2OC[C@H](C)N(CC2CCCC2)C[C@@H]1C | -2.34% |
| CO[C@@H](CN(C)C(=O)c1cnccn1)[C@@H](C)CN([C@@H](C)CO)S(=O)(=O)c1ccc(Cl)cc1 | 0.654% |
| O=C(CN1CCN(c2ccc(Cl)cc2)CC1)c1ccccc1 | -0.082% |
| CO[C@@H]1CN(C)C(=O)c2cc(NS(=O)(=O)c3cccc(Cl)c3)ccc2OC[C@@H](C)NC[C@@H]1C | 3.71% |
| CC(=O)Nc1ccc(/C=N/NC(=O)c2cccs2)cc1 | 48.3% (active) |
| CCC(=O)N(C)C[C@@H]1Oc2ncc(/C=C/c3ccccc3)cc2C(=O)N([C@@H](C)CO)C[C@H]1C | -3.12% |
| CCCNC(=O)C[C@H]1CC[C@H]2[C@@H](COc3ccc(NC(=O)Nc4c(C)noc4C)cc3C(=O)N2C)O1 | -1.98% |
| COc1ccc2nc(N3CCN(C(=O)c4ccc([N+](=O)[O-])o4)CC3)sc2c1 | -6.63% |
| CCCN(CC1CC1)C(=S)NC(=O)c1ccccc1Br | -4.35% |
| Cc1ccoc1C(=O)Nc1cccc(Oc2ccccc2)c1 | 69.9% (active) |
| Cc1ccc2[nH]c(=O)c(COC(=O)c3ccccn3)cc2c1 | -2.11% |
| COc1cc(Cl)ccc1OCc1cc(C(=O)N2CC[C@@H]3CCCC[C@H]3C2)no1 | 52.6% (active) |
| CCCN1C[C@H](C)[C@@H](OC)CN(C)C(=O)c2ccc(NC(=O)C3CCOCC3)cc2OC[C@H]1C | -2.07% |
| CCOC(=O)Cc1csc(NC(=O)Nc2ccccc2)n1 | 47.4% (active) |

| SMILES | reporter increase |
| --- | --- |
| COc1ccc(NC(=O)Nc2ccc3c(c2)C(=O)N([C@H](C)CO)C[C@@H](C)[C@H](CN(C)C(=O)Cc2ccccc2)OCCCC[C@H](C)O3)cc1 | 15.2% |
| COc1ccccc1NC(=O)CSc1nc2sc3c(c2c(=O)n1-c1ccccc1)CCN(C)C3 | 50.8% (active) |
| c1ccc(-c2cc(-c3ccccc3)[nH]n2)cc1 | 42.5% (active) |
| C[C@@H]1CCCCO[C@H](CN(C)S(=O)(=O)c2cn(C)cn2)[C@H](C)CN([C@H](C)CO)C(=O)c2cc(N(C)C)ccc2O1 | -3.59% |
| CC(Cc1cccs1)NC(=O)c1cccc(Cl)c1 (stereo unspecified) | 59.9% (active) |
| COc1ccc(NC(=O)N(C)C[C@@H]2Oc3ccc(NC(=O)CCN4CCOCC4)cc3C(=O)N([C@@H](C)CO)C[C@H]2C)cc1 | 2.67% |
| COc1cc(-c2noc(C3CCCN(S(=O)(=O)c4cccc(Cl)c4)C3)n2)cc(OC)c1OC (stereo unspecified) | 0.345% |
| Cc1ccc(NC(=O)c2ccco2)cc1 | 58.7% (active) |
| CCc1c(C)sc(NC(=O)c2ccc(Br)o2)c1C(=O)OC | 0.318% |
| Cc1ccc(N2C(=O)SC(N(CC(=O)O)c3ccc(C)cc3)C2=O)cc1 (stereo unspecified) | -3.76% |
| CCC1([N+](=O)[O-])COC(c2ccc(C)cc2)OC1 (stereo unspecified) | -1.7% |
| O=C(CN1CCOCC1)Nc1cccc([N+](=O)[O-])c1 | -2.52% |
| C[C@H]1CN([C@@H](C)CO)C(=O)c2cc(N(C)C)ccc2O[C@@H]1CN(C)C(=O)Nc1ccc2c(c1)OCO2 | 0.253% |
| O=S(=O)(c1ccc(SCc2ccccc2)nc1)N1CCCCCC1 | 8.09% |
| COc1ccc(NC(=O)CCNC(=O)Cn2ccc3ccccc3c2=O)c(OC)c1 | -7.83% |
| COc1ccc(NC(=O)N(C)C[C@@H]2Oc3c(NC(=O)C4CCOCC4)cccc3C(=O)N([C@H](C)CO)C[C@@H]2C)cc1 | 1.63% |
| C[C@@H]1CN([C@@H](C)CO)S(=O)(=O)c2ccc(-c3cccnc3)cc2O[C@H]1CN(C)CC1CCOCC1 | 2.46% |
| CCC(=O)Nc1ccc(C(=O)NNC(=O)c2ccc(Cl)cc2)cc1 | -4.4% |
| COc1ccc(-n2nc(C(=O)NCC(=O)N3CCN(c4ccccc4OC)CC3)c3ccccc3c2=O)c(OC)c1 | 30.3% |
| CSc1ccccc1-c1nnc(-c2ccc(Cl)cc2)o1 | 67.2% (active) |
| CCOc1ccc(NC(=O)C/C(C)=N/NC(=O)Cc2cccs2)cc1 | -1.12% |

| SMILES | reporter increase |
| --- | --- |
| FC(F)(F)Oc1ccc(NC(=S)NCc2ccccc2)cc1 | -1.5% |
| C[C@H](CO)N1C[C@H](C)[C@H](CN(C)Cc2ccc(C(F)(F)F)cc2)Oc2c(NC(=O)C3CCOCC3)cccc2C1=O | -0.743% |
| COc1ccccc1-c1noc(CSc2nc(C)cc(=O)[nH]2)n1 | -5.13% |
| Cc1ccc(S(=O)(=O)/N=C(\N)c2ccc(F)cc2)cc1 | 13.3% |
| c1ccc(-c2csc(N3CCc4ccccc4C3)n2)cc1 | 21.9% |
| COc1ccccc1-c1cnn2c(N3CCOCC3)cc(C)nc12 | 57.3% (active) |
| COc1ccc(-c2nnc(SCc3cccnc3)o2)cc1 | 52.4% (active) |
| Cc1csc(NC(=O)C2=COCCO2)n1 | 39.3% |
| O=C(Nc1ccc(Cl)c(Cl)c1)c1ccccc1NC(=O)C1CC=CCC1C(=O)O (stereo unspecified) | 92.4% (active) |
| CO[C@H]1CN(C)C(=O)c2cc(NS(=O)(=O)c3ccccc3C)ccc2OC[C@@H](C)NC[C@@H]1C | 1.69% |
| Cc1nnc(NC(=O)c2ccc3nccnc3c2)s1 | 16.2% |
| CN(C)CC(=O)Nc1ccc2c(c1)[C@H]1C[C@H](CC(=O)NCc3ccc4c(c3)OCO4)O[C@@H](CO)[C@H]1O2 | 2.82% |
| COc1cccc(-c2ccc3n(c2=O)C[C@H]2[C@H](CO)[C@@H](C(=O)NC4CCCC4)[C@@H]3N2C)c1 | 3.16% |
| O=C(Cc1ccccn1)N1[C@@H]2CNc3ccccc3[C@@H]2[C@@H]1CO | -1.83% |
| O=C(c1ccccc1)N1CCN(c2cc(-c3ccccc3)nc3cc(-c4cccc(Cl)c4)nn23)CC1 | -1.84% |
| N#C/C=C1\Sc2ccccc2C(=O)N1CC(=O)N1CCN(S(=O)(=O)c2ccccc2)CC1 | 76.9% (active) |
| CC(C)C#Cc1cnc2c(c1)C(=O)N([C@@H](C)CO)C[C@@H](C)[C@@H](CN(C)C(=O)c1cccc(F)c1)O2 | 4.18% |
| COc1ccc(NC(=O)N(C)C[C@@H]2Oc3ncc(-c4ccc(C#N)cc4)cc3C(=O)N([C@@H](C)CO)C[C@H]2C)cc1 | -0.692% |
| O=C(CSC1=NCCS1)Nc1nc(-c2ccccc2)cs1 | 5.05% |
| C[C@@H]1CCCCO[C@H](CN(C)S(=O)(=O)c2cccs2)[C@H](C)CN([C@@H](C)CO)C(=O)c2cc(NC(=O)Nc3ccc4c(c3)OCO4)ccc2O1 | 3.42% |
| COc1ccc(/C=N/OCc2ccccc2C#N)c(OC)c1 | 82.2% (active) |

| SMILES | reporter increase |
| --- | --- |
| COCCCN1C(=O)c2ccc(C(=O)Nc3ccc(OC)cc3OC)cc2C1=O | -3.26% |
| O=C(C[C@@H]1CC[C@@H]2[C@H](COC[C@H](O)CN2Cc2cccc(C(F)(F)F)c2)O1)NCc1ccc(F)cc1 | -1.09% |
| COc1cccc(C(=O)NNC(=O)/C=C/c2ccccc2)c1 | -6.98% |
| COc1cccc(C(O)c2nc(-c3ccc(C)c(C)c3)cs2)c1 (stereo unspecified) | 3.8% |
| Cc1ccccc1CC1(CO)CCCN(C(=O)c2cc(-c3ccccc3)no2)C1 (stereo unspecified) | -3.48% |
| CCc1cc2c(=O)c(-c3ccon3)c(N)oc2cc1OC | 50.4% (active) |
| C[C@@H]1CCCCO[C@H](CN(C)C(=O)CCCN(C)C)[C@H](C)CN([C@@H](C)CO)C(=O)c2cc(NS(=O)(=O)c3ccc(Cl)cc3)ccc2O1 | 2.25% |
| COCc1nc2ccccc2n1Cc1ccccc1Br | -3.15% |
| O=C(C[C@H]1C=C[C@H](NC(=O)C2CCOCC2)[C@@H](CO)O1)NCC1CC1 | -1.58% |
| Cc1ccc(S(=O)(=O)N(C)C[C@@H]2Oc3c(NS(C)(=O)=O)cccc3C(=O)N([C@@H](C)CO)C[C@H]2C)cc1 | -2.2% |
| COc1ccccc1S(=O)(=O)N[C@@H]1CC[C@H](CC(=O)N2CCN(C)CC2)O[C@@H]1CO | 0.975% |
| O=C(NCc1ccccn1)Nc1ccc(Cl)cc1 | 21.5% |
| Cc1cccc(NC(=O)c2ccc3ccccc3n2)n1 | 25.2% |
| C[C@H](CO)N1C[C@H](C)[C@@H](CN(C)Cc2ccccc2)OCCCC[C@H](C)Oc2ccc(NC(=O)Cc3ccccc3)cc2C1=O | 1.95% |
| O=C(Cn1c(NCCO)nc2ccccc21)c1ccc(Cl)cc1Cl | -0.748% |
| O=C(NC(=S)NC1CCCCC1)c1ccc(Cl)cc1 | 92.1% (active) |
| CN1CCN(S(=O)(=O)c2ccc(NC(=O)c3ccco3)cc2)CC1 | 7.27% |
| C=C(C)CSc1nc(N)c2c3c(sc2n1)CCC3 | 75.4% (active) |
